From ChEMBL document CHEMBL3433997, “St. Jude Leishmania screening dataset” (2016)

Target: Solute carrier family 2, facilitated glucose transporter member 1 (Homo sapiens) (UniProt P11166)
Assay: ST_JUDE_LEISH: Cytotoxicity at 2uM final concentration against transgenic Leishmania Mexicana promastigotes LmGLUT1 that are glucose transport deficient and complemented with the human glucose transporter GLUT1. Activity is measured by DNA content using SYBR green in vitro
Assay type: functional

Solute carrier family 2, facilitated glucose transporter member 1 (Homo sapiens), sequence (P11166 whole entry): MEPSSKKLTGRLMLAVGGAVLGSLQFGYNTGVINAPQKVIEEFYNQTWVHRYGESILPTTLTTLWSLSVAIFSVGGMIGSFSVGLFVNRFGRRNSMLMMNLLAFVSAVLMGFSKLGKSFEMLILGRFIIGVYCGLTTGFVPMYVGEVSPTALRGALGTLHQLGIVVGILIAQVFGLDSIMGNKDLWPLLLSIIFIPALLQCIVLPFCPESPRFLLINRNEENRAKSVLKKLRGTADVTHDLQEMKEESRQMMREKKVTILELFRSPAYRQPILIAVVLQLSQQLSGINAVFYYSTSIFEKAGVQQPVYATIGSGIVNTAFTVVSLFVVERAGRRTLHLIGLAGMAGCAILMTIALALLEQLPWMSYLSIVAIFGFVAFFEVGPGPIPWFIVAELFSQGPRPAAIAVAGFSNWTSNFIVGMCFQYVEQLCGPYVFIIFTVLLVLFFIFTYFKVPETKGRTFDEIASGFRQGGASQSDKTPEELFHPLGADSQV

Compound | inhibition [%]
COc1ccc(C(=O)Nc2ccc3nc(N4CCCCC4)cc(C)c3c2)cc1[N+](=O)[O-] | 2.05
Cc1cc(C(F)(F)F)n2nc(C(=O)N(Cc3cncn3Cc3ccccc3F)CC3CC3)cc2n1 | -1.46
NS(=O)(=O)c1cncc(-c2ccc3nccc(-c4cn[nH]c4)c3n2)c1 | 6.71
Fc1ccc2[nH]c(-c3cccc(-c4cccc(CN5CCN(c6ccncc6)CC5)c4)c3)nc2c1 | 0.24
Nc1c2ccccc2nc2ccc(Cl)cc12 | 14.6
c1ccc(-c2cccnn2)cc1 | 1.25
Cc1ccc(C2(C)CN(CCCOc3cccc(-c4ccc(C(=O)NC(C)C)cc4)c3)CCO2)cc1 (stereo not given) | 0.12
Cc1ccccc1C1CCN(C2CCC(NC(=O)/C=C/c3ccc(C(F)(F)F)cc3F)CC2)CC1 (stereo not given) | 1.85
Cc1[nH]c(C)c(-c2ccc(CCc3ccc(F)cc3F)cc2)c(=O)c1Cl | 0.89
COc1ccc(-c2cncc3ccc(C(=O)NCc4ccncc4)nc23)cc1 | 6.53
CCc1ccc(CN2CCC(NC(=O)c3cc(-c4ccc(N(C)C)cc4)cs3)C2)cc1 (stereo not given) | 1.27
Cc1ccc2c(OCCN3CCC(Cc4cc5c(cc4F)OCC(=O)N5)CC3)cc(F)cc2n1 | 5.35
Cc1ccc(S(=O)(=O)N2CCN(C(=O)c3cc(-c4ccccc4)n[nH]3)CC2)cc1 | 4.96
CCC(C)OC(=O)C1=C(C)NC2=C(C(=O)CC(c3ccc(OC)c(OC)c3)C2)C1c1ccc(O)cc1 (stereo not given) | 3.25
O=C(Nc1cccc(F)c1)NC1CCN(c2ccnc3cc(Cl)ccc23)CC1 | 2.51
O=C(/C=C/c1ccc(Cl)c(Cl)c1)NCCCCCN1CCCC(CNC(=O)Nc2ccc(C(F)(F)F)cc2)C1 (stereo not given) | 4.18
COc1ccc(CNCCc2cccs2)cc1-c1ccc(S(=O)(=O)NCCN2CCCC2)s1 | 4.99
O=C(/C=C/c1ccc(F)cc1)NC1CCC(CCN2CCCN(c3ccc(C(F)(F)F)cn3)CC2)CC1 (stereo not given) | 1.97
COc1ccc(NC(=O)Nc2ccc(-c3ccc(-c4nc5ccccc5[nH]4)cc3)cc2)cc1 | 3.84
CO/C(=C\C=C\c1cc2cc(Cl)ccc2[nH]1)C(=O)NCCCN1CCN(c2cc(Cl)ccc2OC)CC1 | 1.52

Compound | inhibition [%]
O=C(/C=C/c1cccc2ccccc12)NCCCCCN1CCC(c2c[nH]c3ccccc23)CC1 | 0.55
Cc1cc(I)ccc1Nc1nc2nonc2nc1Nc1ccc(I)cc1C | 9.92
CC(CN(C)C)C(=O)Nc1ccc(-c2ccc(-c3nc4cc(F)ccc4[nH]3)cc2)cc1 (stereo not given) | 5.33
COc1ccc(-c2cc3ncnc(N4CCN(CCN5CCCC5)CC4)c3s2)cc1 | 2.34
CCOc1cc(NCCCNc2ncc([N+](=O)[O-])cc2C)nc2ccccc12 | 1.72
CCc1cc(CNC2CCN(CCc3c(F)cnc4ccc(OC)nc34)CC2)cc2c1OCCO2 | 23.9
Fc1ccccc1C=NN=c1cc[nH]c2ccc(C(F)(F)F)cc12 | 3.03
c1ccc2c(c1)cc(CNCCCN1CCN(CCCNCc3cc4ccccc4c4ccccc34)CC1)c1ccccc12 | -0.37
COc1cc(-n2cnc3cc(-c4ccc(Cl)cc4)sc3c2=O)ccc1OCCN1CCC(c2cccc(NC(C)=O)c2)CC1 | 6.68
O=C(O[C@@H]1CN[C@H](C#Cc2cc3ncnc(Nc4ccc5c(cnn5Cc5cccc(F)c5)c4)c3s2)C1)N1CCCC1 | 1.37
CN(Cc1ccccc1)C(=O)CCNS(=O)(=O)c1cc(Br)cnc1N | 2.6
CC(C)CCNC(=O)C1Cc2c([nH]c3ccc(Br)cc23)C2(CCN(CCc3ccccc3)CC2)N1 (stereo not given) | 1.72
CCCCCN1C(=O)C(c2ccccc2)(c2ccccc2)N=C1N | 4.32
CN(C(=O)Cc1ccc(Cl)cc1)C1CCN(CCCCCNC(=O)/C=C/c2ccc(Cl)c(Cl)c2)CC1 | 2.86
CNC(=O)Cc1ccc(C(=O)Nc2cccc(-c3ccc(-c4nc5cccc(C)c5[nH]4)s3)c2)cc1 | 3.65
CN(C)C(=O)CCCn1c(CNCCCNc2cc(=O)c3ccccc3[nH]2)cc2c(Cl)cc(Cl)cc21 | 0.57
COc1ccc2nccc([C@@H](O)CN3CCC(NS(=O)(=O)c4cc(Br)c(Br)s4)CC3)c2c1 | 3.72
CNS(=O)(=O)c1ccc2c(c1)nc(C1CCN(CC3CCC(NC(=O)/C=C/c4ccc(Cl)c(Cl)c4)CC3)CC1)n2C (stereo not given) | 11.9
CCOC(=O)c1c(C)n(-c2ccccc2)c2ccc(O)cc12 | -0.44
Cc1cc(=O)c(-c2ccc(Oc3ccc(OC(F)(F)F)cc3)cc2)c(C)[nH]1 | -0.98

Target: Hexose transporter 1 (Plasmodium falciparum) (UniProt O97467)
Assay: ST_JUDE_LEISH: Cytotoxicity at 2uM final concentration against transgenic Leishmania Mexicana promastigotes LmPfHT that are glucose transport deficient and complemented with the Plasmodium falciparum hexose transporter. Activity is measured by DNA content using SYBR green in vitro
Assay type: functional

Compound | inhibition [%]
COc1ccc(C(=O)Nc2ccc3nc(N4CCCCC4)cc(C)c3c2)cc1[N+](=O)[O-] | 3.3
Cc1cc(C(F)(F)F)n2nc(C(=O)N(Cc3cncn3Cc3ccccc3F)CC3CC3)cc2n1 | -0.8
NS(=O)(=O)c1cncc(-c2ccc3nccc(-c4cn[nH]c4)c3n2)c1 | 7.77
Fc1ccc2[nH]c(-c3cccc(-c4cccc(CN5CCN(c6ccncc6)CC5)c4)c3)nc2c1 | 1.73
Nc1c2ccccc2nc2ccc(Cl)cc12 | 16.4
c1ccc(-c2cccnn2)cc1 | 1.26
Cc1ccc(C2(C)CN(CCCOc3cccc(-c4ccc(C(=O)NC(C)C)cc4)c3)CCO2)cc1 (stereo not given) | 4.27
Cc1ccccc1C1CCN(C2CCC(NC(=O)/C=C/c3ccc(C(F)(F)F)cc3F)CC2)CC1 (stereo not given) | 0.43
Cc1[nH]c(C)c(-c2ccc(CCc3ccc(F)cc3F)cc2)c(=O)c1Cl | 1.94
COc1ccc(-c2cncc3ccc(C(=O)NCc4ccncc4)nc23)cc1 | 4.27
CCc1ccc(CN2CCC(NC(=O)c3cc(-c4ccc(N(C)C)cc4)cs3)C2)cc1 (stereo not given) | 4.08
Cc1ccc2c(OCCN3CCC(Cc4cc5c(cc4F)OCC(=O)N5)CC3)cc(F)cc2n1 | 4.63
Cc1ccc(S(=O)(=O)N2CCN(C(=O)c3cc(-c4ccccc4)n[nH]3)CC2)cc1 | 2.9
CCC(C)OC(=O)C1=C(C)NC2=C(C(=O)CC(c3ccc(OC)c(OC)c3)C2)C1c1ccc(O)cc1 (stereo not given) | 1.77
O=C(Nc1cccc(F)c1)NC1CCN(c2ccnc3cc(Cl)ccc23)CC1 | 1.28
O=C(/C=C/c1ccc(Cl)c(Cl)c1)NCCCCCN1CCCC(CNC(=O)Nc2ccc(C(F)(F)F)cc2)C1 (stereo not given) | 3.11
COc1ccc(CNCCc2cccs2)cc1-c1ccc(S(=O)(=O)NCCN2CCCC2)s1 | 5.45
O=C(/C=C/c1ccc(F)cc1)NC1CCC(CCN2CCCN(c3ccc(C(F)(F)F)cn3)CC2)CC1 (stereo not given) | -0.46
COc1ccc(NC(=O)Nc2ccc(-c3ccc(-c4nc5ccccc5[nH]4)cc3)cc2)cc1 | 5.18
CO/C(=C\C=C\c1cc2cc(Cl)ccc2[nH]1)C(=O)NCCCN1CCN(c2cc(Cl)ccc2OC)CC1 | 1.33

Compound | inhibition [%]
O=C(/C=C/c1cccc2ccccc12)NCCCCCN1CCC(c2c[nH]c3ccccc23)CC1 | 1.35
Cc1cc(I)ccc1Nc1nc2nonc2nc1Nc1ccc(I)cc1C | 9.02
CC(CN(C)C)C(=O)Nc1ccc(-c2ccc(-c3nc4cc(F)ccc4[nH]3)cc2)cc1 (stereo not given) | 1.98
COc1ccc(-c2cc3ncnc(N4CCN(CCN5CCCC5)CC4)c3s2)cc1 | 0.99
CCOc1cc(NCCCNc2ncc([N+](=O)[O-])cc2C)nc2ccccc12 | -1.69
CCc1cc(CNC2CCN(CCc3c(F)cnc4ccc(OC)nc34)CC2)cc2c1OCCO2 | 34.5
Fc1ccccc1C=NN=c1cc[nH]c2ccc(C(F)(F)F)cc12 | 3.13
c1ccc2c(c1)cc(CNCCCN1CCN(CCCNCc3cc4ccccc4c4ccccc34)CC1)c1ccccc12 | 0.84
COc1cc(-n2cnc3cc(-c4ccc(Cl)cc4)sc3c2=O)ccc1OCCN1CCC(c2cccc(NC(C)=O)c2)CC1 | 3.81
O=C(O[C@@H]1CN[C@H](C#Cc2cc3ncnc(Nc4ccc5c(cnn5Cc5cccc(F)c5)c4)c3s2)C1)N1CCCC1 | 0.19
CN(Cc1ccccc1)C(=O)CCNS(=O)(=O)c1cc(Br)cnc1N | 3.87
CC(C)CCNC(=O)C1Cc2c([nH]c3ccc(Br)cc23)C2(CCN(CCc3ccccc3)CC2)N1 (stereo not given) | 0.42
CCCCCN1C(=O)C(c2ccccc2)(c2ccccc2)N=C1N | 2.96
CN(C(=O)Cc1ccc(Cl)cc1)C1CCN(CCCCCNC(=O)/C=C/c2ccc(Cl)c(Cl)c2)CC1 | 2.1
CNC(=O)Cc1ccc(C(=O)Nc2cccc(-c3ccc(-c4nc5cccc(C)c5[nH]4)s3)c2)cc1 | 2.74
CN(C)C(=O)CCCn1c(CNCCCNc2cc(=O)c3ccccc3[nH]2)cc2c(Cl)cc(Cl)cc21 | 2.54
COc1ccc2nccc([C@@H](O)CN3CCC(NS(=O)(=O)c4cc(Br)c(Br)s4)CC3)c2c1 | 2.36
CNS(=O)(=O)c1ccc2c(c1)nc(C1CCN(CC3CCC(NC(=O)/C=C/c4ccc(Cl)c(Cl)c4)CC3)CC1)n2C (stereo not given) | 10.9
CCOC(=O)c1c(C)n(-c2ccccc2)c2ccc(O)cc12 | 2.67
Cc1cc(=O)c(-c2ccc(Oc3ccc(OC(F)(F)F)cc3)cc2)c(C)[nH]1 | -0.47
